Screening results from PubChem BioAssay.
The full list was thinned out, with hits kept by preference.
G9a inh – qHTS Assay for Inhibitors of Histone Lysine Methyltransferase G9a; Histone-lysine N-methyltransferase EHMT2 (Homo sapiens), Q96KQ7; G9a H3K9 monomethylation, AlphaScreen, 2 h; Potency, µM (top dose mostly 102 µM), usual class: inhibitors; 350,000 compounds, 8.8% hits; further: nearly all actives have a fitted effect of over 75% in size
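G9a (20 nM) preincubated 15 min RT with compounds, then 500 nM biotinylated H3K9 peptide and 20 uM SAM added; 2 h RT reaction. Monomethyl-H3K9 product detected by AlphaScreen with anti-H3K9me1 antibody, streptavidin donor and anti-rabbit IgG acceptor beads.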
VDR inh – Inhibitors of the vitamin D receptor (VDR): qHTS | VDR-SRC2-3 peptide fluorescence polarization, 2 h | Potency, µM, most hits filed as inhibitors | 400,000 compounds, 0.93% hits
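Compounds are added to VDR with labelled SRC2-3 coactivator peptide and held 2 h at room temperature. Inhibition of the VDR–peptide interaction is then read as a change in fluorescence polarization.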
12-LOX inh – Primary qHTS assay for inhibitors of human arachidonate 12S-lipoxygenase (ALOX12): Round 2. Polyunsaturated fatty acid lipoxygenase ALOX12 (Homo sapiens), P18054. purified 12hLO, xylenol orange hydroperoxide absorbance. AID 1671190, 2021. Potency, µM (highest dose often 108 µM), usual class: inhibitors. 580,000 compounds, 1.1% hits
Target sequence (P18054 whole entry, looked up): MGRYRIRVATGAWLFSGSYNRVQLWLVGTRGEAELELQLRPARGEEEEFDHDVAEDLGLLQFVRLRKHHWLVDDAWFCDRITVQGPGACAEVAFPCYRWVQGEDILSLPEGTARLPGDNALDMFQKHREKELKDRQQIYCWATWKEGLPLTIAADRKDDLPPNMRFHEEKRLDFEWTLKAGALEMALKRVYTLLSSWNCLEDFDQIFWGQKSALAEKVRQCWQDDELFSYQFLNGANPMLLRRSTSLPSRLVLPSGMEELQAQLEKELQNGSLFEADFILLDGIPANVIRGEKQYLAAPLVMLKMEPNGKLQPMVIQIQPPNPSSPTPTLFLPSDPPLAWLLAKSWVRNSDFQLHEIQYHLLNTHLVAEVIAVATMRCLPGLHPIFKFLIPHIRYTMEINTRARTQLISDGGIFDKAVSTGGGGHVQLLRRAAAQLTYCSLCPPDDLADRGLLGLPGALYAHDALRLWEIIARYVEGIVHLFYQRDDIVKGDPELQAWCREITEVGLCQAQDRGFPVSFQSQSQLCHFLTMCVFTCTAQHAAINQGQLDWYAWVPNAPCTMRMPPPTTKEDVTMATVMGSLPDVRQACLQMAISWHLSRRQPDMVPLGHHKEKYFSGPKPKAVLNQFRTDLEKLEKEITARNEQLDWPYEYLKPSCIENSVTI
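Purified human 12hLO at 150 nM in 25 mM Hepes, 0.01% Triton X-100, pH 7.0, preincubated 15 min at room temperature with compound. Reaction started with 40 uM arachidonic acid, 30 min at room temperature. Hydroperoxide measured by Fe-xylenol orange, 573/405 nm absorbance ratio.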
Glioma ERSR ind – qHTS for Inducers of the Endoplasmic Reticulum Stress Response (ERSR) in Human Glioma: qHTS; Potency, µM, actives largely listed as activators; U87-MG GRP78 promoter luciferase reporter, 16 h; 420,000 compounds, 0.02% hits; further: series mostly up to about 76 µM; nearly all actives have a fitted effect of over 35% in size
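Stably transfected U87-MG human glioma cells carrying a GRP78-based luminescent sensor were seeded at 1000 cells/well, pin-dosed with compounds and incubated 16 h. Luciferase reagent was then added, and end-point luminescence was read after 10 min at room temperature.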
Sfp PPTase inh – qHTS Assay for Inhibitors of Bacillus subtilis Sfp phosphopantetheinyl transferase (PPTase). 4'-phosphopantetheinyl transferase ffp (Bacillus subtilis), Q9F4F7. Biochemical Sfp PPTase activity, qHTS. Potency, µM, hits mostly inhibitors. 310,000 compounds, 3.5% hits;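 further: the enzyme is Sfp with the accession as filed and its product quenches rhodamine fluorescence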
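With Hepes-Na pH 7.6 buffer containing 10 mM MgCl2, Sfp (15 nM) modified BHQ-2-YbbR (12.5 uM) using rhodamine-CoA (5 uM). Two reads 30 minutes apart at 525/598 nm yielded each well's rate.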
A number is an active result; – = inactive; ? = inconclusive; · = no result shown; ! = a repeat was not active; [ ] = another dose, or the depositor's remark. The call rests on the fitted dose curve; in most records, active means well fitted curve in the direction sought with a large enough effect; inconclusive means small, poorly fitted or top-dose-only effect, or another doubt; inactive means no such curve, though single readings can be large; an effect the other way counts as inactive or inconclusive.

SMILES	G9a inh	VDR inh	12-LOX inh	Glioma ERSR ind	Sfp PPTase inh
CCCCNC(=O)c1cccc(NC(=O)Cc2ccccc2)c1	·	·	–	·	·
O=c1c2cc(NC(=S)N3CCCC3)ccc2nc2n1CCCCC2	–	–	–	–	–
CC(=O)c1ccc(NC(=O)C2=CC(c3ccc(C)cc3)=NS(=O)(=O)N2C)cc1	14µM	–	–	–	·
Cc1ccc([S+](=O)([O-])N2CCc3nc(-c4ccc(Cl)cc4)nc(-c4ccccc4)c3C2)cc1	·	·	–	·	·
Cc1nc(-c2ccccn2)sc1C(=O)O	–	–	–	?	–
Cc1cncnc1C1CCN(c2cc(C3CC(N)C3)ncn2)CC1 (configuration not stated)	·	·	14.1µM	·	·
CCCc1nc2c(C)cc(Br)cn2c1Cc1ccsc1	·	·	?	–	·
Cc1c(N2C(=O)/C(=C\C3CC=CCC3)SC2=S)c(=O)n(-c2ccccc2)n1C (configuration not stated)	?	50µM	?	?	50µM
COCCOC(=O)/C(=C/c1ccc(OC(=O)c2ccccc2)cc1)C(C)=O	50µM	22µM	·	–	?
CC(CN1CCCCC1)OC(=O)c1cccc(F)c1 (configuration not stated)	·	–	56µM	–	–
COc1cc(NC(=S)Nc2ccccn2)c(OC)cc1Cl	–	–	?	–	–
Cn1c(=O)c2c(nc(NNC(=O)C(F)(F)F)n2C)n(C)c1=O	6.3µM	–	?	–	0.89µM
COc1ccc(N(C)S(=O)(=O)c2ccc(C)cc2)c([N+](=O)[O-])c1	?	–	–	–	–
COc1ccc(CN2CCN(S(=O)(=O)c3ccc(NC(C)=O)cc3)CC2)c(OC)c1OC	5µM	–	?	–	?
Cc1ccc2nc(NC(=O)COC(=O)CSc3nc(C)cc(C)n3)sc2c1	44.7µM	–	?	–	?
Cc1ccc(CSc2ncccc2C(=O)O)cc1	–	–	–	–	–
O=C(O)/C=C/C(=O)Nc1ccc(NC(=O)c2ccccc2)c(Cl)c1	50µM	–	–	–	56µM
Cn1ccnc1SCc1ccc(Cl)cc1Cl	8.9µM	–	–	–	–
O=C(c1cccc(Cl)c1)C1CCCN(Cc2ccc(N3CCNC3=O)cc2)C1 (configuration not stated)	50µM	–	–	–	–
CC(=O)N[C@@H]1CN(C(=O)c2cnc3ccccc3c2)C[C@H]1c1ccc(C)cc1	·	·	–	·	·
CN(CC(=O)Nc1ccc(Cl)cc1)Cc1cc(F)cc2c1OCOC2	·	·	–	·	·
Cc1ccc(C(c2sc3nc(-c4ccco4)nn3c2O)N2CCOCC2)cc1 (configuration not stated)	–	–	14µM	–	·
COC(=O)c1ccc(C2C(C#N)=C(N)Oc3cc(N)ccc32)cc1 (configuration not stated)	–	–	?	–	–
COCCNS(=O)(=O)c1ccc2c(c1)n(C)c(=O)n2C	4.47µM	–	–	–	–
CN(C)CCCN(C(=O)c1ccc2ccccc2c1)c1nc2cc3c(cc2s1)OCO3	?	–	?	–	–
SMILES	G9a inh	VDR inh	12-LOX inh	Glioma ERSR ind	Sfp PPTase inh
CNC(=S)N(CCc1c(C)[nH]c2ccc(C)cc12)Cc1cccnc1	79µM	–	–	–	–
CC(C)(C)NC(=O)CSc1ncc(-c2ccc(Cl)cc2)o1	·	·	–	·	·
O=C(CC12CC3CC(CC(C3)C1)C2)NCCc1ccc(Cl)cc1	·	·	–	·	·
O=C(Cn1ncc2ccccc2c1=O)Nc1ncc(Cc2ccc(C(F)(F)F)cc2)s1	·	·	–	·	·
O=[N+]([O-])c1ccccc1/C=C/C=N/n1c(-c2ccccc2F)n[nH]c1=S	1.8µM	–	–	–	28µM
CS(=O)(=O)c1cccc(C(=O)NCc2coc(-c3cccs3)n2)c1	·	·	–	·	·
Cn1cc(CC(=O)N2CCCc3ncc(C(=O)Nc4cccnc4)cc32)c2ccccc21	·	·	–	·	·
CCOc1ccc(OCc2nc3ccccc3[nH]2)cc1	·	·	–	·	·
C=CCNC(=O)CN1CCN(C(c2ccccc2)c2ccccc2)CC1	11µM	–	?	–	–
O=CNC12CCC3CC(CC(C3)C1)C2	·	·	–	·	·
CC1=Nc2ccccc2N=C(NC(=O)/C=C/C(=O)O)C1c1ccccc1 (configuration not stated)	11µM	–	–	–	–
O=C(O)c1cccc(NC(=O)C2C3C=CC(C3)C2C(=O)O)c1 (configuration not stated)	50µM	–	–	–	–
CCCCn1nnnc1SCC(=O)Nc1ccc(N(C)C)cc1	45µM	–	–	–	–
O=C(NCC(F)(F)F)c1ccc(CN(C(=O)/C=C/c2ccccc2)C2CC2)cc1	·	·	–	·	·
Cc1cccnc1NC(=O)c1cnc2ccccc2n1	·	·	–	·	·
CN(Cc1cccc(F)c1)C(=O)NC1CCCC(C(F)(F)F)C1 (configuration not stated)	·	·	–	·	·
CC12CCC(C1)C(C)(C)C2O (configuration not stated)	·	·	–	·	·
CCCn1nnnc1SCC(=O)c1ccc(NC(C)=O)cc1	?	–	–	–	79µM
COc1cc(OC)c(C2CC(=O)N3CN(c4ccccc4)CSC3=C2C#N)cc1OC (configuration not stated)	3.16µM	10µM	2.82µM	–	3.16µM
O=c1c2ccccc2nc2n1CC/C2=C/N1CCN(c2cccc(C(F)(F)F)c2)CC1	10µM	–	·	–	32µM
CC(=O)c1cccc(N2Cc3ccccc3C2=NC(=O)CCl)c1	31.6µM	–	–	–	?
CCc1nc(C)cc2c1sc1ccccc12	–[12.7 µM]	–	?	–	–
Cc1ccc(NS(=O)(=O)c2ccc3c(c2)oc(=O)n3C)cc1	–	–	–	–	–
CC(C)c1ccccc1OCC(=O)Nc1ccc2[nH]ncc2c1	71µM	–	–	–	–
Cc1ccc(-c2csc(/C=C/c3ccc(C#N)cc3)n2)cc1	·	·	–	·	·
O=C(Nc1nc(-c2ccc3ccccc3c2)cs1)c1ccc[n+]([O-])c1	·	·	–	·	·
Cc1cc(OCCN2CCCCCC2)ccc1[N+](=O)[O-]	25µM	–	?	–	–
